In PubChem BioAssay:

test: probe aShh binding to arrayed compounds – biochemical, biotinylated probe, 635/667 nm fluorescence, primary screen (AID 1114); settings: small-molecule microarray, higher = more signal;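 note: probe is biotin-labelled aShh protein from a stem cell growth factor screen; measures binding of labelled protein to compounds printed on the slide; score merges feature fluorescence at 667 nm with signal-to-noise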

| Structure (SMILES) | composite z-score |
| --- | --- |
| CCOC(=O)C[C@H]1[C@H](OC(=O)c2ccccc2-c2ccccc2)[C@@H](NC(=O)c2ccccc2)c2cc(OCCCO)ccc2N1C(=O)Cc1ccc(OC)cc1 | -0.289 |
| C=CCC(OC(C)=O)[C@@H]1[C@@H](N(Cc2ccc(-c3cccc(C(F)(F)F)c3)o2)C(=O)c2cccc3ccccc23)c2cc(OCCCO)ccc2N1C(=O)c1ccc(-c2ccccc2)cc1 (stereo not given in full) | -0.138 |
| C[C@H]1ON(c2ccccc2)[C@@H](c2ccccc2)[C@@H]1C(=O)N1C(=O)OC[C@@H]1c1ccccc1 | -0.251 |
| COCCOC(=O)N1C(=O)[C@@]2(c3cc(C#CCNC(N)=O)ccc31)[C@H](C(N)=O)[C@H]1C(=O)O[C@H](c3ccccc3)[C@H](c3ccccc3)N1[C@@H]2c1ccc(OCCO)cc1 | -0.156 |
| CCCC=C(CCC)[C@@H](NS(=O)(=O)c1cccc2cccnc12)c1ccc(C(=O)OC)cc1 | 0.0093 |
| CCOC(=O)C1=CC[C@@H](c2ccccc2)N(S(=O)(=O)c2ccc(C)cc2)[C@H]1C=C(C)C | 0.199 |
| C#CCNS(=O)(=O)N(C)C | 0.0463 |
| O=C1O[C@H](c2ccccc2)[C@H](c2ccccc2)N2[C@H]1[C@@H](C(=O)N1CCN(c3ncccn3)CC1)[C@]1(C(=O)Nc3ccc(C#CCCO)cc31)[C@H]2c1ccc(OCCO)cc1 | 0.0141 |
| COCCOC(=O)N1C(=O)[C@@]2(c3cc(C#CC4(O)CCCCCC4)ccc31)[C@H](C(=O)N1CCN(c3ncccn3)CC1)[C@H]1C(=O)O[C@H](c3ccccc3)[C@H](c3ccccc3)N1[C@@H]2c1ccc(O)cc1 | 0.128 |
| Cc1cc(C)c(C(O)C2C=CC3C(=O)N(c4ccccc4)C(=O)C3N2Nc2ccc([N+](=O)[O-])cc2)c(C)c1 (stereo not given) | 0.0328 |
| Cc1ccc(S[C@]2(C(=O)O)CC(=O)N(C3CCCCC3)[C@@H]2c2ccc(CO)cc2)cc1 | 0.428 |
| CCOc1cc(C(O)C2C=CC3C(=O)NC(=O)C3N2Nc2ccccn2)ccc1O (stereo not given) | -0.117 |
| CC(=O)NCCCC[C@@H]1NC(=O)[C@@H]2C[C@H](C(=O)NCCCC[N+](C)(C)C)[C@H](c3cccc(OCCO)c3)N2C1=O | -0.0643 |
| COc1ccc([Si](C)(C)[C@@H]2[C@@H](CC(=O)N(CCO)Cc3ccccc3)O[C@]3(C(=O)N(Cc4ccc(N5CCOC5=O)cc4)c4ccccc43)[C@H]2C)cc1 | 0.321 |
| COC(=O)[C@]1(Cc2ccccc2CN=[N+]=[N-])N=C(c2ccc(OCCCO)cc2)O[C@@H]1c1ccccc1CN=[N+]=[N-] | 0.246 |
| CN(C)C(=O)[C@]1(Cc2ccccc2N=[N+]=[N-])N=C(c2ccc(OCCCO)cc2)O[C@@H]1c1ccccc1CN=[N+]=[N-] | 0.13 |
| CC(C)(C)OC(=O)CC[C@@]1(C(=O)N2CCCCC2)N=C(c2ccc(OCCCO)cc2)O[C@@H]1c1ccccc1CN=[N+]=[N-] | 0.199 |
| CCN(CC)c1ccc(N2CC=CC34O[C@@H]5/C=C\CCCOC(=O)C5[C@H]3C(=O)N(CCCCCO)[C@@H]4C2=O)cc1 (stereo not given in full) | -0.221 |

| Structure (SMILES) | composite z-score |
| --- | --- |
| [N-]=[N+]=Nc1ccccc1C[C@]1(C(=O)NCCN2CCOCC2)N=C(c2ccc(OCCCO)cc2)O[C@H]1c1ccccc1N=[N+]=[N-] | -0.138 |
| COC(=O)[C@]1(Cc2ccccc2CN=[N+]=[N-])N=C(c2ccc(OCCCO)cc2)O[C@@H]1c1ccccc1 | -0.0793 |
| COCCOC(=O)N1C(=O)[C@@]2(c3cc(C#Cc4ccc(OC)cc4)ccc31)[C@H](C(=O)N1CCc3cc(OC)c(OC)cc3C1)[C@H]1C(=O)O[C@H](c3ccccc3)[C@H](c3ccccc3)N1[C@@H]2c1ccc(O)cc1 | 0.191 |
| COCCOC(=O)N1C(=O)[C@@]2(c3cc(C#CCCO)ccc31)[C@H](C(=O)NC[C@H](O)c1ccccc1)[C@H]1C(=O)O[C@H](c3ccccc3)[C@H](c3ccccc3)N1[C@@H]2c1ccccc1OCCO | 0.323 |
| COc1ccccc1CN1C(=O)c2ccccc2[C@@H](C(=O)NCC(C)C)[C@@H]1c1ccc(CO)cc1 | -0.776 |
| C=CCN1C(=O)[C@@]2(O[C@@H](CCn3cc([C@H](O)c4ccccc4)nn3)[C@H]([Si](C)(C)c3ccc(OC)cc3)[C@H]2C)c2cc(NC(=O)c3ccc(OC)cc3)ccc21 | 0.0815 |
| O=C(O)[C@]1(CCS(=O)(=O)c2ccccc2)N=C(c2ccc(OCCCO)cc2)O[C@@H]1c1ccccc1 | -0.0322 |
| CN(C)CCCN1C(=O)[C@@]2(Cc3ccccc31)c1ccccc1C(=O)N(Cc1ccccc1)[C@H]2c1ccc(CO)cc1 | -0.289 |
| COC(=O)C(CC#Cc1ccc2c(c1)[C@]1(C(=O)N2)[C@H](c2ccc(O)cc2)N2[C@H](c3ccccc3)[C@H](c3ccccc3)OC(=O)[C@H]2[C@@H]1C(N)=O)C(=O)OC | -0.352 |
| O=C1C2C=CC(C(O)c3ccc(Br)cc3)N(Nc3ccccc3)C2C(=O)N1c1ccccc1 (stereo not given) | 0.389 |
| O=C(O)[C@@]1(Cc2ccccc2)COC(c2ccc(OCCCO)cc2)=N1 | 0.214 |
| COC(=O)c1ccc(OC)c(/C=C\CC(CCc2ccccc2)OC(=O)c2ccncc2)c1 (stereo not given) | -0.117 |
| COC(=O)[C@@]1(Cc2ccc(OC)cc2)[C@H]2c3cc(C(=O)N4CCCC4)n(CCc4ccc(O)c(OC)c4)c3C[C@H]2CN1C(=O)c1ccccc1 | 0.03 |
| C[N+](C)(C)CCCC[C@@H]1NC(=O)[C@H]2C[C@@H](C(=O)NCCCCCCN)[C@@H](c3cccc(OCCO)c3)N2C1=O | 0.705 |
| COC(=O)[C@]1(Cc2ccccc2N=[N+]=[N-])N=C(c2ccc(OCCCO)cc2)O[C@@H]1c1ccccc1 | -0.111 |
| CC(C)N1C(=O)c2ccccc2[C@](C)(C(=O)O)[C@@H]1c1ccc(CO)cc1 | 0.133 |
| COc1ccc(C(=O)Nc2ccc3c(c2)[C@]2(O[C@@H](CCO)[C@H]([Si](C)(C)c4ccc(OC)cc4)[C@H]2C)C(=O)N3Cc2ccccc2)cc1 | 0.0062 |
